# FAS TE block: blocks the thioesterase domain of human fatty acid synthase; inhibition, % at 15 µM; actives 0.67% (n = 360,000); P49327; recombinant FAS-TE, OMFH fluorogenic substrate, fluorescence endpoint;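 active means compounds whose normalised, plate-corrected inhibition of enzyme fluorescence in the single-dose primary screen is 50% or more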;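 further: 0% = DMSO with enzyme and 100% = substrate without enzyme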
# Target sequence (P49327 whole entry, looked up, the tested form may be a part): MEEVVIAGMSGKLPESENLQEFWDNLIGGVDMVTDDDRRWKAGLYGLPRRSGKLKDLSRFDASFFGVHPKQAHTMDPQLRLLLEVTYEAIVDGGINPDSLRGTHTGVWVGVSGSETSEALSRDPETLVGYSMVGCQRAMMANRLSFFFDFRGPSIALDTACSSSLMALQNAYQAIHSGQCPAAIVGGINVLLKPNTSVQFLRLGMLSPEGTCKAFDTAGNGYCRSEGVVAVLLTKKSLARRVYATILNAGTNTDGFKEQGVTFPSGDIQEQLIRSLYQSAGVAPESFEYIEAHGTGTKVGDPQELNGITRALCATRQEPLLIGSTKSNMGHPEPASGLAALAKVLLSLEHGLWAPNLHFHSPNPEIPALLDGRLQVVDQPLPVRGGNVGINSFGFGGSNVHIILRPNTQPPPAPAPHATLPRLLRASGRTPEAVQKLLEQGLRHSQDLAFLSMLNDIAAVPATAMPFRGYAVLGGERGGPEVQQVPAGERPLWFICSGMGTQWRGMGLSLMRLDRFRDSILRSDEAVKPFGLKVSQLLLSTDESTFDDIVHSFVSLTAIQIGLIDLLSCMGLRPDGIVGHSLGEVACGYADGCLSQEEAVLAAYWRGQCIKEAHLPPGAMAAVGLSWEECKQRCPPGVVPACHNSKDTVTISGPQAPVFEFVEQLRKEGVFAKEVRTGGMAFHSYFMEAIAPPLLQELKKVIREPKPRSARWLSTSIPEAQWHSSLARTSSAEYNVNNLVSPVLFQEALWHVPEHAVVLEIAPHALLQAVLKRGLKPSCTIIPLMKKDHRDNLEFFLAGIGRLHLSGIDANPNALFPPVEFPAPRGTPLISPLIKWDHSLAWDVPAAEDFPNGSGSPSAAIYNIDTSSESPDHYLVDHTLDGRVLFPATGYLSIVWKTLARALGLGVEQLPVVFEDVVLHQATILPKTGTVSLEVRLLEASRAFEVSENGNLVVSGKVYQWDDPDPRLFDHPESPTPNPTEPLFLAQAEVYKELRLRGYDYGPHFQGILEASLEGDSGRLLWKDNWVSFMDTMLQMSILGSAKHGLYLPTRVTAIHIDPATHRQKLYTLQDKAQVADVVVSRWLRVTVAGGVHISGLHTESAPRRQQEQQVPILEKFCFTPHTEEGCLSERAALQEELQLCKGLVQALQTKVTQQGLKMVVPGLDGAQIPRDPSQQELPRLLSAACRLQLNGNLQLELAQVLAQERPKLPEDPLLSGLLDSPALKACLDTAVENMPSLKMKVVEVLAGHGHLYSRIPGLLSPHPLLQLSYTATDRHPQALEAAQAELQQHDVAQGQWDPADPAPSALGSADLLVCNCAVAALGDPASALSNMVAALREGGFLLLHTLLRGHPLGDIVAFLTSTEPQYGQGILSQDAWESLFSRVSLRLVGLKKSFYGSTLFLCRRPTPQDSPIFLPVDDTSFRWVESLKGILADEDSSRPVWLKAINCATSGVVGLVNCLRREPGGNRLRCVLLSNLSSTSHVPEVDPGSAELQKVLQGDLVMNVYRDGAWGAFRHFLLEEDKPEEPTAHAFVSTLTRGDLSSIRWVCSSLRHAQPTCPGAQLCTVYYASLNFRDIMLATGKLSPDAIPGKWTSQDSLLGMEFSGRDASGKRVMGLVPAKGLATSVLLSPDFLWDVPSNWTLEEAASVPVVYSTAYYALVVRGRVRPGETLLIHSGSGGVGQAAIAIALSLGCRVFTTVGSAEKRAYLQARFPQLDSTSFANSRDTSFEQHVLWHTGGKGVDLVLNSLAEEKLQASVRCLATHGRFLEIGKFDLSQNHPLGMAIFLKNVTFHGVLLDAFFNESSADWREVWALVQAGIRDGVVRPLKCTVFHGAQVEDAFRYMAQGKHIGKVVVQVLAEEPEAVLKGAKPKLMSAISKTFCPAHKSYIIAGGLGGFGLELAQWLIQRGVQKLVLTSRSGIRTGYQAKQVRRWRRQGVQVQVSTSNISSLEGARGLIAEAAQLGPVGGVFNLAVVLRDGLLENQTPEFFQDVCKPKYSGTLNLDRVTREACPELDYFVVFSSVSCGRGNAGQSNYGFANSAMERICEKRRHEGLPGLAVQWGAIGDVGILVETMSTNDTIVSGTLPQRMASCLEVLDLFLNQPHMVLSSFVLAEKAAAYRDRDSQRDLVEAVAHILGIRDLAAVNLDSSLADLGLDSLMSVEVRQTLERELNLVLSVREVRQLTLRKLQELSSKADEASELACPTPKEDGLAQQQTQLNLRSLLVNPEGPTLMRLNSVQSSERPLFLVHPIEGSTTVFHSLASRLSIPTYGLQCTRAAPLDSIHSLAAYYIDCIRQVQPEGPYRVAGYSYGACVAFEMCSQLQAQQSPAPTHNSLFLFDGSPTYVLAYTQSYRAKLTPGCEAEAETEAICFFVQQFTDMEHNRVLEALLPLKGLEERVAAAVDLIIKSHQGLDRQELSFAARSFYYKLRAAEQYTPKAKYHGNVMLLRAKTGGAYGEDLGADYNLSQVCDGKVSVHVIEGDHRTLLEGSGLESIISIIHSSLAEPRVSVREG
# aDG glyco act: alpha-DG glycosylation activation. activation, % at 10 µM. actives 0.22% (n = 360,000). Pro5-aDG cells, alpha-DG glycosylation AlphaScreen (IIH6); 0% Pro5, 100% B10-LARGE cell signal;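 active means activation of at least 8% versus controls, or a plate z-score of at least 8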;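 further: Pro5 are CHO cells carrying HIG-tagged alpha-DG that lacks glycosylation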
# Calpain2 inh: blocks pig calpain II enzyme activity; purified calpain II, fluorogenic peptide substrate, 30 min; actives 0.37% (n = 220,000); inhibition, % at 16 µM;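 active means inhibition above about 50%, limit read from the data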
# H9c2 TAG inh: reduces triacylglycerol accumulation in H9c2 cells; AID 651582; inhibition, % at 12.5 µM; actives 0.66% (n = 230,000); Nile Red lipid (TAG) fluorescence; cells loaded with 200 µM oleic acid;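 active means pattern-corrected inhibition of lipid staining of at least 50% with the nuclear-stain viability signal not falling by more than 50%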;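 further: 0% = DMSO wells and 100% = triacsin C control wells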
# H9c2 protect: myocardial damage modulation in H9c2 cells; H9c2 cardiomyocytes, H2O2 injury protection, ATPLite, 2 h; protection from H2O2 cell death, % at 20 µM; actives 0.63% (n = 360,000); AID 588492;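 active means compounds giving at least 50% protection of heart cells from peroxide-induced death in the single-dose screen, raw or plate-pattern-corrected value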;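 further: 0% = DMSO wells with peroxide and 100% = DMSO wells without peroxide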
# MIN6 prolif-1: induces beta-cell replication in MIN6 cells; actives 0.29% (n = 330,000); proliferation, % at 10 µM; MIN6 cells proliferation, ATPlite luminescence, 48 h; cells starved in 0.2% serum; 100% = growth in 10% serum;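 active means compounds whose signal lies at least 3.5 SD above the mean of all wells on their plate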;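 further: 0% = DMSO-treated cells in low-serum medium and 100% = 10% serum control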
# MIN6 prolif-2: confirmation of inducers of beta-cell replication in MIN6 cells; shares compounds with MIN6 prolif-1; MIN6 beta-cell proliferation, ATPlite luminescence, 48 h; cells kept in 0.2% serum; scaled between 0.2% and 10% serum; proliferation increase, % at 50 µM; 920 tested, under 10 active;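 active means proliferation increase above 40% at any of the four tested concentrations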
# * = called active by the depositor; i = inactive; . = not tested or not shown. In the library only some 2.3% were active in any assay of this set; here they are far more common.
SMILES,FAS TE block,aDG glyco act,Calpain2 inh,H9c2 TAG inh,H9c2 protect,MIN6 prolif-1,MIN6 prolif-2
O=[N+]([O-])c1ccccc1S(=O)c1ccccc1[N+](=O)[O-],1.0,0.0,.,.,4.2,.,.
CCOC(=O)c1[nH]c(C)c(C(=O)N2CCc3ccccc32)c1C,-5.5,-0.1,5.5,55.6*,-2.5,-3.0,.
Cc1ccc(S(=O)(=O)NCC(=O)NC2CC2)cc1,-3.4,0.0,.,-3.3,1.4,10.9*,-0.3
COc1ccc(OC)c(/C=N/NC(=O)CSc2cc(C)nc3c(OC)cccc23)c1,-0.4,0.0,i,.,-0.5,10.2*,-1.1
Cc1nc(N2CCOCC2)nc(N2CCC(C)CC2)c1[N+](=O)[O-],17.3,-0.1,16.6,1.0,1.5,0.1,.
Cc1ccc(-n2ncc3c(=O)[nH]c(SCC(=O)N4CC(=O)Nc5ccccc54)nc32)cc1,-2.2,-0.3,.,-5.2,10.6,-4.7,.
Nc1nc(N)nc(-c2cc(F)ccc2O)n1,-8.8,-0.1,.,1.7,0.2,13.5*,-0.6
CC(C)C(=O)N[C@@H]1c2ccccc2CC[C@@H]1OCc1ccccc1,-8.1,0.0,.,-5.0,-1.7,.,.
CC(=O)c1ccc(S(=O)(=O)N2CCC(C(=O)Nc3ncc(C)s3)CC2)cc1,6.6,0.0,.,11.0,3.7,0.8,.
CC(=O)N1N=C(N)SC1c1ccc(Cl)c(Cl)c1 (centres undefined),-3.7,-0.1,.,5.9,-1.5,.,.
CCOC(=O)c1c(NC(=O)C(C)N2CCN(S(=O)(=O)c3cccs3)CC2)sc2c1CCC(C)C2 (centres undefined),21.1,0.1,-8.2,.,7.7,5.5*,-1.4
CCc1cc(C(=O)NNC(=O)CCN2CCN(c3ccccc3)CC2)sc1C,-4.9,-0.1,.,-3.6,2.2,12.9*,-3.4
COc1ccc(NC(=O)CN(C)C(=O)CN2C(=O)NC3(CCCC3)C2=O)cc1,-5.6,0.1,.,7.9,4.4,16.1*,-2.3
COc1ccc(Cn2c(CCCO)nc3ccccc32)cc1OC,-7.7,0.0,-12.0,-1.9,2.8,5.7*,3.2
CCC(C)N(C(=O)CSc1ncnc2sccc12)C1CCS(=O)(=O)C1 (centres undefined),-6.8,0.1,.,1.7,2.7,14.1*,4.3
O=C(Nc1cccc(C(=O)O)c1)/C(=C/c1ccccc1)NC(=O)c1cccc(Br)c1,-1.9,-0.1,.,3.7,-1.0,0.1,.
CCOC(=O)C(=O)N(C)c1c(CC)nc2c(OCc3ccccc3)cccn12,-7.2,-0.4,.,1.3,-2.1,.,.
O=C1CCCCCCC1Sc1ccccc1[N+](=O)[O-] (centres undefined),1.5,0.2,0.8,0.1,5.0,6.2*,-4.1
COc1cc(NC(=O)c2ccno2)cc(C(=O)Nc2cccc(C(F)(F)F)c2)c1,29.7,0.0,-14.7,-1.8,8.8,-6.1,.
Oc1ccccc1-c1nc2c3ccccc3c3ccccc3c2[nH]1,21.7,0.6,-65.6,.,-17.2,.,.
Cc1ccc(S(=O)(=O)Nc2cc(S(=O)(=O)N3CCOCC3)ccc2NCC2CCCO2)cc1 (centres undefined),-4.6,0.0,.,-6.7,-1.5,14.9*,3.8
CCCCNS(=O)(=O)c1cccc(NC(=O)[C@H]2C[C@H](O)[C@@H](CO)O2)c1,-6.1,-0.3,.,-5.2,1.8,.,.
O=C1Nc2ccccc2/C1=N\N=C\C1=C(N2CCOCC2)C(=C\c2ccccc2)/CC1,14.6,-1.4,-246.6,.,-23.0,-6.3,.

# Screening results (PubChem BioAssay)
